The values that follow come from PubChem BioAssay AID431 (Sanford-Burnham Center for Chemical Genomics, 2006).

In all, about 63,000 compounds went through this assay and about 1,100 (1.7%) were called active.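 The calls were made as follows: active = compounds whose percent cytotoxicity in the single-dose primary screen, scaled between solvent and toxic-drug controls, exceeds 50; inactive = the rest.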 Only a selection was taken, and actives are over-represented in it overall. Potency and affinity values are given separately.

The assay in a line: viability loss of HPDE-C7K cells – cell-based, fluorescence, HTS, primary screen (AID 431).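 Also: 0% = DMSO solvent wells and 100% = doxorubicin-treated wells.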 To be noted: HPDE-C7K KRASV12 cells, Alamar Blue viability, 48 h; at 10 µM; hits give high values. (In general: Resazurin is reduced to fluorescent resorufin, in cell work by metabolically active cells.)
As for `Cc1cc(C)cc(NS(=O)(=O)c2ccc3[nH]cc(C(=O)NCc4ccco4)c(=O)c3c2)c1`, the cytotoxicity is 42.5% (inactive).
`Nc1nonc1C(=O)NCCNCc1cc(Br)ccc1OCc1ccc(F)cc1`: the cytotoxicity is 54% (active).
`O=C(c1cc2ccccn2n1)N1CCCC1`: the cytotoxicity was 8% (inactive).
For the compound `COc1ccc(/C(O)=C2/C(=O)C(=O)N(CCN(C)C)C2c2ccccn2)cc1OC` (stereo not drawn), the cytotoxicity is -9.5% (inactive).
On to `CS(=O)(=O)N(CC(=O)N1CCC(C(N)=O)CC1)c1ccc(Oc2ccccc2)cc1`, for which the cytotoxicity is 4.5% (inactive).
The figure for `O=C(CC(c1ccccc1)c1cc(Cl)ccc1O)N1CCOCC1` (stereo not drawn) is 10.5% (inactive); for `N#CC1=C2SCN(c3ccc(F)cc3)CN2C(=O)CC1c1cccc(F)c1` (stereo not drawn) it is 1.2% (inactive).
For the compound `CCN(CC)S(=O)(=O)c1cccc(-c2nnc(SCC(=O)NC)n2CCc2ccccc2)c1`, the cytotoxicity is -3% (inactive).
The figure for `CCOC(=O)c1c(C)oc2c1c(C=NCC1CCCO1)c(O)c1ccccc12` (stereo not drawn) is -16.3% (inactive); for `CCOC(=O)C1C(c2cccc(Cl)c2Cl)NC(=O)NC1(O)C(F)(F)F` (stereo not drawn) it is 10.1% (inactive).
The value for `O=C1CSC(c2ccco2)N1` (stereo not drawn) was -1.3% (inactive); that for `COc1ccc(C(=O)c2ccc(N(C)C)cc2)c(OC)c1` was 56.3% (active); that for `CC(=O)N1CC2(C)CN(C(C)=O)CC(C)(C1)C2O` (stereo not drawn) was 1.7% (inactive).
`COc1ccccc1N1CCN(C(=O)CCCCn2c(=O)[nH]c3ccsc3c2=O)CC1`: the cytotoxicity was 1.8% (inactive).
The figure for `COc1ccc(OC)c(Nc2cc(C)nc3ccccc23)c1` is 1.1% (inactive); for `CNCCCC1c2ccccc2C=Cc2ccccc21` it is 10.4% (inactive); for `COc1cccc(N2CCN(Cc3nc4ccccc4c(=O)[nH]3)CC2)c1` it is 4.2% (inactive).
The value for `N#Cc1c(N2CCCCC2)nc(N2CCCCC2)c2c1CCN(Cc1ccccc1)C2` was -4.7% (inactive); that for `O=C(NCCCN=C1NS(=O)(=O)c2ccccc21)c1ccc(S(=O)(=O)N2CCCCC2)cc1` was -14.3% (inactive); that for `COc1ccc(-c2noc(CN(C)S(=O)(=O)c3ccc(Cl)cc3)n2)cc1OC` was 27.5% (inactive).
With `CCc1c(C)nc2ncnn2c1NCCc1ccc(OC)cc1`, the cytotoxicity is 64.2% (active).
On to `COc1ccc(C(=O)Nc2nc3ccccc3[nH]2)cc1OC`, for which the cytotoxicity was -8% (inactive).
As for `Cc1cc(C)n(-c2nc3c(c(=O)[nH]c(=O)n3C)n2CCc2ccccc2)n1`, the cytotoxicity is 11.3% (inactive).
The figure for `O=c1cc(CN2CCN(c3ccc(F)cc3)CC2)nc2sccn12` is -7.8% (inactive); for `C=CCn1cnc2c(c1=O)c1nc3ccccc3nc1n2-c1ccccc1` it is -1.9% (inactive).
With `O=C(CSC1=NCCS1)NC1CCCCC1`, the cytotoxicity was 3.6% (inactive).
The value for `Cc1cc(C(=O)NCCCN2CCN(C3CCCCC3)CC2)n(-c2ccccc2)n1` was -1% (inactive); that for `Cc1cccc(S(=O)(=O)C(C#N)c2nc3ccccc3nc2N2CCCC2)c1` (stereo not drawn) was -13.4% (inactive).
With `CCC1S/C(=C(\C#N)C(=O)NCc2ccco2)N(c2ccc(Br)cc2)C1=O` (stereo not drawn), the cytotoxicity was -5.6% (inactive).
The value for `CCc1ccc(-c2cn3nc(C)c(C)nc3n2)cc1` was -7.6% (inactive).
The value for `CCOc1ccc(C2CC(=O)c3c([nH]c(C(=O)OC)c3C)C2)cc1OC` (stereo not drawn) was 6.3% (inactive).
As for `Oc1ccccc1-c1cc(-c2cccc(F)c2)n[nH]1`, the cytotoxicity was 16.2% (inactive).
The figure for `COc1cc(-c2ccccc2)nc(N)n1` is 7.6% (inactive); for `CC(=O)NC(CC(C)C)C(=O)NC(=O)NCc1ccccc1` (stereo not drawn) it is 15.8% (inactive).
The figure for `COc1ccc(NC(=O)c2ccc(Cl)c(S(=O)(=O)N3CCc4ccccc4C3)c2)cn1` is 80% (active).
The value for `CCc1nc(C)ccc1OCC(=O)O` was -10.4% (inactive); that for `Cc1cc(NCCN2CCOCC2)n2c(nc3ccccc32)c1C#N` was 11.6% (inactive).
As to `CCC(c1nnnn1Cc1ccccc1)N1CCN(C(=O)c2ccco2)CC1` (stereo not drawn), the cytotoxicity is -1.7% (inactive).
The figure for `CC(Oc1ccc(Cl)cc1)C(=O)Nc1nccs1` (stereo not drawn) is -6% (inactive).
The value for `O=C(C1CCN(S(=O)(=O)c2cccc3cccnc23)CC1)N1CCCC1` was 3.6% (inactive); that for `CCOc1ccc(C(=O)COC(=O)CC)cc1` was -1.3% (inactive).
In the case of `CN(CCCn1c(=S)[nH]c2ncccc2c1=O)Cc1ccccc1`, the cytotoxicity is -13.7% (inactive).
The figure for `Cc1onc(-c2ccccc2Cl)c1C(=O)NCc1ccc(S(N)(=O)=O)cc1` is -0.7% (inactive); for `CCOc1ccc(C2CC(c3ccc(F)cc3)n3ncnc3N2)cc1` (stereo not drawn) it is 3.1% (inactive); for `CCOC(=O)C1CCN(c2nc3ccccc3nc2C(C#N)C(=O)OC(C)C)CC1` (stereo not drawn) it is 62.8% (active).
The figure for `Cc1ccc(SCc2nc(-c3ccccc3)no2)cc1` is -10.8% (inactive); for `Cc1cccc(-n2ncc3c(NC4CCCCC4)ncnc32)c1` it is 11.8% (inactive); for `COc1ccc(-n2nnc3c(SCC(=O)NCC4CCCO4)ncnc32)cc1` (stereo not drawn) it is 2.8% (inactive).
The figure for `CCOc1ccccc1C1CC(=O)Nc2cc3c(cc21)OCCO3` (stereo not drawn) is 48.6% (inactive).
As to `COc1ccc(NC(=O)c2cc(-c3ccccc3OC)on2)cc1`, the cytotoxicity was 38.7% (inactive).
The value for `CC(=O)OCC1OC(n2ccc(=O)[nH]c2=O)C(O)C1O` (stereo not drawn) was 0.8% (inactive); that for `O=C(Nc1cccc(Cl)c1N1CCCC1)c1ccc(Br)o1` was 93% (active).
Turning to `O=C(Cn1cc2c(n1)CCCCC2)N1CCCCC1`, the cytotoxicity was 5.5% (inactive).
Regarding `CCc1nc2oc3cc(OC)ccc3c(=O)c2c(=O)n1Cc1ccco1`, the cytotoxicity was -11.3% (inactive).
The value for `CCCn1c(NC(=O)c2ccc(Cl)c(S(=O)(=O)N3CCCC3)c2)nc2ccccc21` was 37.6% (inactive); that for `CCN1CCCC1CNCc1ccc(Cl)cc1Cl` (stereo not drawn) was 12.8% (inactive).
The figure for `Cc1cc(=O)[nH]c(SCC(=O)N2CCN(C(c3ccccc3)c3ccccc3)CC2)n1` is -3.1% (inactive).
The figure for `c1ccc(C2=Nn3c(nnc3-c3cc(-c4ccccc4)n[nH]3)SC2)cc1` is -6.7% (inactive).
As to `Cc1ccc(-c2csc3nc(C)n(-n4c(C)ccc4C)c(=O)c23)o1`, the cytotoxicity is 10.3% (inactive).
In the case of `O=C(Nc1ccc2c(c1)OCCO2)C1CCN(S(=O)(=O)c2cccs2)CC1`, the cytotoxicity was -8.1% (inactive).
The figure for `CCOC(=O)CC(=O)Nc1nc2ccccc2s1` is -6.8% (inactive); for `O=C(c1cc(-c2cccs2)on1)N1CCN(c2ccc(F)cc2)CC1` it is 13.6% (inactive); for `O=C1CC(c2ccccc2)CC2=C1CN(C1CCCCC1)CN2` (stereo not drawn) it is 22% (inactive).
For `O=C(c1ccco1)N1CCN(c2nc(C3CC3)nc3sc4c(c23)CCCC4)CC1`, the cytotoxicity was 50.9% (active).
Take `COc1ccc(NC(=O)CSc2nnc(-c3ccncc3)n2CC2CCCO2)c(OC)c1` (stereo not drawn): the cytotoxicity was -18.3% (inactive).
The value for `CN(C1CCCCC1)S(=O)(=O)c1ccc(NC(=O)C2CCCCC2C(=O)O)cc1` (stereo not drawn) was -5.7% (inactive); that for `CCOc1cccc(C(=O)Nc2ccc(N(CC)CC)cc2)c1` was 87.5% (active).
The figure for `CCSc1nnc(NC(=O)NC(CC)(C(F)(F)F)C(F)(F)F)s1` is 19.4% (inactive).
For `CCC1Oc2ccc(C)cc2N(CC(=O)NCCC2=CCCCC2)C1=O` (stereo not drawn), the cytotoxicity is 0% (inactive).
Regarding `CCOc1ccccc1CN1CCN(S(C)(=O)=O)CC1`, the cytotoxicity is -4.6% (inactive).
The value for `CN(Cc1ccccc1)C(=O)Nc1ccccc1` was 9.8% (inactive); that for `O=c1cc(-c2ccccc2)[nH]c2nc3ccccc3n12` was 31.4% (inactive); that for `CC(C)NC(=O)c1ccccc1-c1nc(-c2ccccc2Cl)no1` was 6% (inactive).
As for `Cc1cnc(NC(=O)CSc2ncc(-c3ccccc3)n2Cc2ccco2)s1`, the cytotoxicity was -4.7% (inactive).
As to `CCC(=O)Nc1ccc(NC(=O)c2ccco2)cc1`, the cytotoxicity was -4% (inactive).
The figure for `O=C(Nc1ccc(C(F)(F)F)cc1)C1CCCN1S(=O)(=O)c1cccc2cccnc12` (stereo not drawn) is 16.9% (inactive); for `CCN(CC)c1ccc(NC(=O)c2ccccc2F)cc1` it is 50.7% (active); for `OC(CCN1CCCC1)(c1ccccc1)C1CCCCC1` (stereo not drawn) it is 28.9% (inactive).
The figure for `CCc1oc2ccccc2c1C(=O)CCN1CCCCC1` is 9.9% (inactive); for `N#CC(C(=O)NC1CCCCC1)c1nc2ccccc2nc1N1CCOCC1` (stereo not drawn) it is 13.7% (inactive).
For the compound `COC(=O)c1[nH]c(C)c(/C(O)=C2\C(=O)C(=O)N(CCN(C)C)C2c2cc(OC)ccc2OC)c1C` (stereo not drawn), the cytotoxicity was -7.9% (inactive).
For the compound `COc1ccc(CNc2nc3c(c(=O)n(Cc4ccc(Cl)cc4)c(=O)n3C)n2C)cc1`, the cytotoxicity is 32.7% (inactive).
As to `Nc1nnnn1/N=C/c1cccc(Oc2ccccc2)c1`, the cytotoxicity is -6.8% (inactive).
The value for `Cc1ccccc1-n1c(C)nnc1SCC(=O)NCC1CCCO1` (stereo not drawn) was -1.6% (inactive).
The figure for `O=C(Cc1ccc(-c2ccccc2)cc1)N1CCOCC1` is -4.1% (inactive); for `c1ccc(-c2cc(-c3nc(-c4ccccn4)no3)c3ccccc3n2)cc1` it is 60.7% (active); for `CC(C)CNC(=O)c1c(N)n(/N=C/c2ccccn2)c2nc3ccccc3nc12` it is 1.7% (inactive).
The value for `CCOC(=O)N1CCC(NC(=O)CNS(=O)(=O)c2ccc(Br)s2)CC1` was 6.3% (inactive); that for `CCNC(=O)C1CC(=O)N(Cc2ccc3c(c2)OCO3)C(=Nc2ccc(F)cc2)S1` (stereo not drawn) was 62.1% (active).
On to `COC(=O)C1=C(N)Oc2cc(C)oc(=O)c2C1c1ccncc1` (stereo not drawn), for which the cytotoxicity was -2.1% (inactive).
Take `Cc1nn(C)cc1C1C2=C(CC(C)(C)CC2=O)OC2=C1C(=O)CC(C)(C)C2`: the cytotoxicity was 2.9% (inactive).
The value for `Cc1c(-c2nc(N)nc(Nc3ccc(F)cc3)n2)oc2ccccc12` was 12% (inactive); that for `CN(C)S(=O)(=O)c1ccc(S(=O)(=O)Nc2ccc3c(c2)oc2ccccc23)cc1` was -0.2% (inactive).
Take `O=C(Cn1nnc(-c2ccccc2F)n1)Nc1ccc(S(=O)(=O)NC2CCCC2)cc1`: the cytotoxicity is -26.3% (inactive).
The value for `Cc1noc(C)c1CSc1nc2ccccc2nc1NS(=O)(=O)c1ccc(Cl)cc1` was 64.6% (active); that for `CCc1ccc(NC(=O)CSC2=C(C#N)C(c3ccco3)C3=C(CCCC3=O)N2)cc1` (stereo not drawn) was 8.2% (inactive); that for `CC(C)CSc1nc2c(c(=O)[nH]c(=O)n2C)n1CC(O)COc1cccc2ccccc12` (stereo not drawn) was 63.6% (active).
The figure for `CC(C)OC(=O)c1cc(=O)[nH]c2ccccc12` is 13.4% (inactive).
